Assay results published in PubChem BioAssay (NCATS).
Inconclusive results are not listed. Where a call stands in place of a potency, no number is given. Active and inactive are the calls of the source. Calls follow the shape of the dose curve; as a rule, active = well fitted inhibition curve with a large enough effect; inconclusive = small, poorly fitted or top-dose-only effect; inactive = no such curve, though single readings can be large or run the other way.

Assay: BET inhibitor-based combinations targeting novel dependencies in MECOM-rearranged (r) AML: MV-4-11 cell line (AID 2202233); also: nearly all actives have a fitted effect of over 45% in size
Conditions: MV-4-11 AML viability, CellTiter-Glo luminescence, 48 h; series mostly up to 46 µM
Method in brief: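 Using pin-tool transfer, drugs were added in 11 doses to cells (500/well), incubated 48 hr, and assessed with CellTiter-Glo. Z-AUC is a mean-centring transformation applied separately to each screened line.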
Potency is read from the fitted curve at half-maximal effect.

SMILES | Potency
Oc1ccc(C2CCN(c3ccnc4ccccc34)CC2)cc1O | 9.34 µM (active)
COc1cc2c(cc1OC)CC(=O)N(CCCN(C)C[C@H]1Cc3cc(OC)c(OC)cc31)CC2 | inactive
COc1c(C)c2c(c(O)c1C/C=C(\C)CCC(=O)O)C(=O)OC2 | 0.742 µM (active)
Cc1ccsc1C(=CCCN1CCC[C@@H](C(=O)O)C1)c1sccc1C | inactive
CC(C)C[C@@H](N)[C@H](O)C(=O)N[C@H](C(=O)N[C@H](C(=O)N[C@@H](CC(=O)O)C(=O)O)C(C)C)C(C)C | inactive
CC(C)C[C@H](CC(=O)O)C(=O)N[C@@H](Cc1c[nH]c2ccccc12)C(=O)N[C@@H](C)c1ccccc1 | inactive
NC(=NCCCCCCN=C(N)N=C(N)Nc1ccc(Cl)cc1)N=C(N)Nc1ccc(Cl)cc1 | 20.9 µM (active)
CC(=O)OC[C@@H]1O[C@@H](n2ccc(=O)[nH]c2=O)[C@H](OC(C)=O)[C@H]1OC(C)=O | inactive
O=C(c1ccc(F)cc1)N1CCC[C@H](c2nc(-c3ccc(F)cc3)no2)C1 | 18.6 µM (active)
COC(=O)C1C2CC3c4[nH]c5cc(OC)ccc5c4CCN3CC2CC(OC(=O)c2cc(OC)c(OC)c(OC)c2)C1OC (stereo unspecified) | 20.9 µM (active)
C[C@H](NC(=O)Cc1cc(F)cc(F)c1)C(=O)N[C@H](C(=O)OC(C)(C)C)c1ccccc1 | inactive
CCc1cc(-c2n[nH]c(C)c2-c2ccc3c(c2)OCCO3)c(O)cc1O | 4.68 µM (active)
CCn1c(-c2nonc2N)nc2cnc(Oc3cccc(NC(=O)c4ccc(OCCN5CCOCC5)cc4)c3)cc21 | 0.332 µM (active)
CCOc1ccccc1N=Nc1c(C)[nH]n(-c2nc(-c3ccccc3)cs2)c1=O | inactive
O=C(O)C1=CC(O)C(O)[C@H](O)C1 (stereo partly specified) | inactive
CCCCC(CC)COC(=O)C(C#N)=C(c1ccccc1)c1ccccc1 (stereo unspecified) | inactive
CC1(C)O[C@@H]2C[C@H]3[C@@H]4CCC5=CC(=O)C=C[C@]5(C)[C@@]4(F)[C@@H](O)C[C@]3(C)[C@]2(C(=O)CO)O1 | inactive
COc1cc(S(C)(=O)=O)ccc1Nc1nc2ccc(-c3ccc(NC(=O)[C@H](C)c4ccc(F)cc4)cc3)cn2n1 | 1.18 µM (active)
OC(c1cc(C(F)(F)F)nc2c(C(F)(F)F)cccc12)C1CCCCN1 (stereo unspecified) | 20.9 µM (active)
COc1ccc2cccc(CCNC(C)=O)c2c1 | inactive
Nc1cc(C(Cl)=C(Cl)Cl)c(S(N)(=O)=O)cc1S(N)(=O)=O | inactive
Cc1cccc(CN2CCN(C(c3ccccc3)c3ccc(Cl)cc3)CC2)c1 (stereo unspecified) | 20.9 µM (active)
Nc1ccc(S(N)(=O)=O)cc1 | inactive
CC(=O)SCC(Cc1ccccc1)C(=O)NCC(=O)OCc1ccccc1 (stereo unspecified) | inactive
Cc1nnc(NS(=O)(=O)c2ccc(N)cc2)s1 | inactive
CNNCc1ccc(C(=O)NC(C)C)cc1 | inactive
